Assay results from PubChem BioAssay (NCI).
The panel holds about 83,000 compounds, 20% with a hit somewhere; the sample as a whole holds those more often.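 Assay: single dose, 48 h. Readout: percent growth (0 = no net growth; negative = cell death). Active: <10.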 A number with no mark means an inactive call. The source made the active and inactive calls.

Columns and labels:
Test in all cases: NCI-60 one-dose screen, 48 h (100 = growth as untreated, 0 = no growth, -100 = all killed)
Conditions in all cases: 10 µM unless noted
[1] = test system: SR leukemia
[2] = test system: RPMI-8226 leukemia
[3] = test system: OVCAR-8 ovarian
[4] = test system: OVCAR-5 ovarian
[5] = test system: OVCAR-4 ovarian
[6] = test system: SK-OV-3 ovarian
[7] = test system: IGROV1 ovarian
[8] = test system: OVCAR-3 ovarian
[9] = test system: HS 578T breast
[10] = test system: NCI/ADR-RES ovarian

Row | SMILES | growth [1] | growth [2] | growth [3] | growth [4] [%] | growth [5] [%] | growth [6] | growth [7] | growth [8] | growth [9] [%] | growth [10] [%]
1 | CCc1nc(N)nc(N)c1C#CC(C)c1cc(-c2ccnc(C)c2)c2oc(C)nc2c1 (stereo not given) | 3.38% (active) | 2.39% (active) | 18.6% | 36.8 | 51 | 16.8% | 2.77% (active) | 17% | 26.4 | 11.5
2 | CC(=O)c1cc(C(=O)c2ccc3c(c2)Sc2ccccc2N3)n2ccccc12 | 9.43% (active) | 5.63% (active) | 6.54% (active) | 68.2 | 40.9 | 9.84% (active) | 15% | -16.8% (active) | 24.9 | 22.1
3 | CC(=O)c1cc2c(N)c(C(=O)Nc3ccccc3)sc2nc1C | 51.8% | 89% | 93.9% | 96 | 88.9 | 28.8% | 83.9% | 90% | 69.8 | 75.9
4 | CC1=C[C@H]2c3c(c(O)c(O)c4oc5cc(O)ccc5c(=O)c34)[C@H](c3cc(O)c(O)c4oc5cc(O)ccc5c(=O)c34)[C@H]2C(C)(C)C1 | 24.6% | 29.5% | 25.4% | 59.1 | 56 | 59.7% | 21.4% | 46.4% | 22.4 | 101
5 | COc1ccc(/C=N/C2=C(C#N)C(c3ccc(N(C)C)cc3)c3ccc4ccccc4c3O2)cc1 (stereo not given) | 19.4% | 63% | 85.8% | 88 | 86.8 | 73.7% | 39.5% | 38.2% | 58.6 | 46.7
6 | COc1cccc(C2=NN3C(C2)c2cc(Br)cc(OC)c2OC32CCN(Cc3ccccc3)CC2)c1 (stereo not given) | 111% | 107% | 104% | 105 | 90.8 | 106% | 98.6% | 105% | 94.7 | 105
7 | COc1ccc(N=Nc2nccs2)c(O)c1 | 11.5% | 21.6% | 20.2% | 87.2 | 22.4 | 52.4% | 25% | 33.1% | 85.3 | 14.4
8 | Cn1cc(-c2nonc2-c2c[nH]c3ccc(F)cc23)c2cccnc21 | 58.7% | 69.2% | 89.1% | 90.9 | 71.3 | 87.1% | 61.7% | 82% | 72.9 | 73.1
9 | CCOC(=O)c1c(C(=O)OCC)c2cc(-c3ccn4c(C(=O)c5ccccc5)c(C(=O)OCC)c(C(=O)OCC)c4c3)ccn2c1C(=O)c1ccccc1 | 90.4% | 50.6% | 71.8% | 130 | 89.2 | 109% | 82.3% | 95% | 80.7 | 89.5
10 | O=[N+]([O-])c1ccc2c(c1)Cc1cc(F)ccc1-2 | 103% | 89.3% | 103% | 96.6 | 91.7 | 99.1% | 105% | 113% | 95.6 | 106
11 | Clc1ccc2c(NCCCNc3nc(-n4ccnc4)nc4ccccc34)ccnc2c1 | 58.4% | 69.3% | 86.2% | 96.3 | 75 | 94.5% | 79.1% | 90.2% | 84.6 | 101
12 | COc1ccc(CN2c3ccccc3Oc3ccccc32)cc1O | 17.4% | 14.1% | 35.6% | 91.5 | 55.1 | 31.3% | 45.3% | 18.6% | 31.1 | 25.2
